Reference: PubChem BioAssay (NCI)
The panel holds about 83,000 compounds, 20% with a hit somewhere; the sample as a whole holds those more often.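 Cells were grown in 96-well plates and exposed to the test compound at a single concentration for 48 hours; results are reported as percent growth, with values below 10 considered active.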 A number with no mark means an inactive call. The source made the active and inactive calls.

Columns and labels:
Test in all cases: NCI-60 one-dose screen, 48 h (100 = growth as untreated, 0 = no growth, -100 = all killed)
Conditions in all cases: 10 µM unless noted
T-47D breast = system: T-47D breast
BT-549 breast = system: BT-549 breast
MDA-MB-435 melanoma = system: MDA-MB-435 melanoma
MCF7 breast = system: MCF7 breast
HCT-116 colon = system: HCT-116 colon
HCC-2998 colon = system: HCC-2998 colon
KM12 colon = system: KM12 colon
SW-620 colon = system: SW-620 colon

Structure (SMILES) | growth (T-47D breast) | growth (BT-549 breast) | growth (MDA-MB-435 melanoma) | growth (MCF7 breast) | growth (HCT-116 colon) | growth (HCC-2998 colon) | growth (KM12 colon) | growth (SW-620 colon)
CCCCOc1ccc(S(=O)(=O)N2CCN(c3nccc(N4CCOCC4)n3)CC2)cc1 | 69% | 13% | 14.5% | 87.5% | 12.6% | 33.8% | 16% | –
COc1ccc(/C=C/C(=O)c2nnn(-c3ccc(Br)cc3)c2C)cc1OC | 66.4% | 63.9% | 61.3% | 12.9% | 5.41% (active) | 83.7% | 66.7% | –
c1cncc(-c2cn3nc(-c4c[nH]c5ccccc45)sc3n2)c1 | 69.7% | 33.3% | -38% (active) | 34.7% | 28.8% | 59.1% | 26.6% | –
O=C(O)c1ccc(-n2cc(CNc3ccc(Cl)cc3)c(-c3ccc(F)cc3)n2)cc1 | 91.4% | 101% | 98.1% | 80.1% | 82.7% | 112% | 104% | –
O=C1[C@@H]2Cc3c([nH]c4ccccc34)[C@H](c3c(Cl)cccc3Cl)N2C(=O)CN1C1CCN(Cc2c(F)cccc2F)CC1 | 94.9% | 80.4% | 85.1% | 40.4% | 15.7% | 63.8% | 74.5% | –
Cc1csc(Nc2cccc(Nc3nc(C)cs3)c2)n1 | 36.1% | 73.7% | 82.1% | 73.3% | 56.5% | 90.3% | 87.8% | –
C=C(C)C(=O)O[C@H]1C[C@@]2(C)OC(=CC2=O)/C(CO)=C\[C@H]2OC(=O)C(=C)[C@H]12 | -5.88% (active) | -7.7% (active) | -71% (active) | -7.53% (active) | -53.7% (active) | – | -8.61% (active) | –
CN1CCN(c2ccc3c(C(N)=O)c(NC(=O)c4ccc(C(C)(C)C)cc4)sc3c2)CC1 | 92.3% | 89.9% | 95.1% | 39.7% | 37.6% | 96.2% | 81.7% | –
Cc1nn(-c2ccccc2)c2nc(CCl)[nH]c(=O)c12 | 66% | 100% | 97.9% | 16.4% | 24.9% | 108% | 53.3% | –
ClC(Cl)c1nc(-c2cccs2)n2nc(-c3ccccc3)cc2n1 | 2.65% (active) | 87.4% | -9.17% (active) | -4.41% (active) | -23.7% (active) | -71.3% (active) | -36.4% (active) | –
NC(=O)N1N=C(c2cc3ccccc3oc2=O)CC1c1cn(-c2ccccc2)nc1-c1ccc(Cl)cc1 (centres undefined) | 25.1% | 68.7% | 47.4% | 25.4% | 26.7% | 57% | 34.5% | –
CC1CCN(S(=O)(=O)c2ncsc2-c2ccccc2)CC1 | 90.7% | 73.5% | 95.5% | 72.3% | 87.5% | 97.4% | 94.8% | –
Cc1ccc(-c2nnc3sc(C4=Cc5ccccc5OC=C4)nn23)cc1 | 91.6% | 95.7% | 93.7% | 88.9% | 104% | 101% | 106% | –
c1ccc(-c2n(Cc3ccc4ccccc4c3)c3c4ccccc4c4ccccc4c3[n+]2Cc2ccc3ccccc3c2)cc1 | -41.7% (active) | -69.9% (active) | -85.4% (active) | -75% (active) | -61.6% (active) | -90.8% (active) | -85.5% (active) | –
CC(C)C[C@H]1C(=O)O[C@H](C(C)C)C(=O)N(C)[C@@H](C(C)C)C(=O)O[C@H](C(C)C)C(=O)N(C)[C@@H](C(C)C)C(=O)O[C@H](C(C)C)C(=O)N1C | 6.43% (active) | 17.6% | 21.9% | 13.8% | 9.58% (active) | 23.1% | 16.6% | –
COc1ccc(Cn2cc3c(c2-c2cc(OC)c(OC)c(OC)c2)CCCc2cnoc2-3)cc1 | 39.1% | 63.3% | -48.2% (active) | 11.5% | 19% | 32.4% | 29% | –
COc1ccc(C2C(C#N)=C(N)Oc3c2sc2ccc(C)cc32)cc1 (centres undefined) | 32.7% | 26.8% | -26.4% (active) | 19.2% | 22.1% | 53.2% | 24.2% | –
C/C(=C(/c1ccc(O)cc1)c1ccc(OCCN(C)C)cc1)c1ccc(Cl)cc1 | 30.9% | 73.7% | 28.1% | 15.7% | 25.6% | 7.02% (active) | – | –
O=C(CN1CCN(c2cc(=O)n(-c3ccccc3)c3ccccc23)CC1)Nc1ccc([N+](=O)[O-])cc1 | 64.9% | 94.5% | – | 88.2% | 92.6% | 105% | 92.9% | 92.3%
NS(=O)(=O)Oc1ccc2nc(Nc3ccc(F)c(F)c3)ccc2c1 | 90% | – | 89% | 93.2% | 92.2% | 90.3% | 58.9% | 105%
COc1cc(/C=C/C(=O)c2ccc(N3CCN(C)CC3)cc2)ccc1F | 44.4% | – | 54.7% | 24.9% | 27.8% | 73% | 36.7% | 33%
C#C[C@]1(O)CC[C@H]2[C@@H]3CC=C4c5sc(Nc6cc(OC)ccc6OC)nc5CC[C@]4(C)[C@H]3CC[C@@]21C | 22.8% | 30.2% | – | -2.69% (active) | 19.3% | 62.4% | 24.6% | 18.4%
CCC(=O)Nc1cc(Nc2cc(NC3CC3)n3ncc(C#N)c3n2)ccc1C | 6.41% (active) | 29.5% | – | 3.83% (active) | 19.2% | 41.6% | – | 17.4%
O=C1/C(=C/c2ccccc2[N+](=O)[O-])Oc2ccc(O)cc21 | 44.2% | 49.9% | – | 6.93% (active) | -20.5% (active) | 73.3% | 64.2% | -14.7% (active)
COc1ccc(NS(=O)(=O)c2ccc(-c3cnc(C4CC4)o3)cc2)cc1Cl | 30.3% | 57.5% | – | 17.4% | 26.7% | 53.1% | 22.7% | 22.6%
O=S(=O)(Nc1cc(Cl)cc(Cl)c1)c1ccc(-c2cnc(C3CC3)o2)cc1 | 41.7% | 58.4% | – | 20.9% | 31.3% | 56.7% | 24.2% | 26.1%
CCNCc1c(-c2cccc(OC(F)(F)F)c2)[nH]c2ccc(N3CCCC3)cc2c1=O | 28.9% | 50.6% | – | 11.4% | 11.2% | -27.7% (active) | 14.8% | 16.8%
CC(=O)Nc1ccc(NC(=O)Nc2cccc(-c3nc(-c4ccc(NC(=O)c5cccnc5)cc4Cl)no3)c2)cc1C(F)(F)F | -43.7% (active) | -29.9% (active) | – | -61.3% (active) | -47.4% (active) | -77.6% (active) | -46.2% (active) | –
O=C(NCCCCCCNC(=O)c1c2c(nc3ccccc13)-c1cccnc1SC2)c1c2c(nc3ccccc13)-c1cccnc1SC2 | 79.7% | – | 56.8% | 76.1% | 66.3% | 44.6% | 74.7% | 39.2%
